Measurements as given in PubChem BioAssay.
Entries with a potency or affinity are not part of this list. Calls of active or inactive are those of the source.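 Rule for the calls, unless noted: active = primary screen activator hit with a dose response curve and TRPC4 channel activation at any tested dose; inactive = no activation, no dose response, or not a primary hit.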

biological target: Short transient receptor potential channel 4 (Mus musculus) (UniProt Q9QUQ5); assay: mouse TRPC4 channel activators, dose response, cell-based, HEK293 TRPC4/mu-opioid, Fluo-4 calcium (AID 434937); conditions: HEK293 TRPC4 cells, Fluo-4 calcium fluorescence ratio; series mostly up to 20 µM; activation ratio: at the top concentration
Sequence (Q9QUQ5 whole entry, looked up): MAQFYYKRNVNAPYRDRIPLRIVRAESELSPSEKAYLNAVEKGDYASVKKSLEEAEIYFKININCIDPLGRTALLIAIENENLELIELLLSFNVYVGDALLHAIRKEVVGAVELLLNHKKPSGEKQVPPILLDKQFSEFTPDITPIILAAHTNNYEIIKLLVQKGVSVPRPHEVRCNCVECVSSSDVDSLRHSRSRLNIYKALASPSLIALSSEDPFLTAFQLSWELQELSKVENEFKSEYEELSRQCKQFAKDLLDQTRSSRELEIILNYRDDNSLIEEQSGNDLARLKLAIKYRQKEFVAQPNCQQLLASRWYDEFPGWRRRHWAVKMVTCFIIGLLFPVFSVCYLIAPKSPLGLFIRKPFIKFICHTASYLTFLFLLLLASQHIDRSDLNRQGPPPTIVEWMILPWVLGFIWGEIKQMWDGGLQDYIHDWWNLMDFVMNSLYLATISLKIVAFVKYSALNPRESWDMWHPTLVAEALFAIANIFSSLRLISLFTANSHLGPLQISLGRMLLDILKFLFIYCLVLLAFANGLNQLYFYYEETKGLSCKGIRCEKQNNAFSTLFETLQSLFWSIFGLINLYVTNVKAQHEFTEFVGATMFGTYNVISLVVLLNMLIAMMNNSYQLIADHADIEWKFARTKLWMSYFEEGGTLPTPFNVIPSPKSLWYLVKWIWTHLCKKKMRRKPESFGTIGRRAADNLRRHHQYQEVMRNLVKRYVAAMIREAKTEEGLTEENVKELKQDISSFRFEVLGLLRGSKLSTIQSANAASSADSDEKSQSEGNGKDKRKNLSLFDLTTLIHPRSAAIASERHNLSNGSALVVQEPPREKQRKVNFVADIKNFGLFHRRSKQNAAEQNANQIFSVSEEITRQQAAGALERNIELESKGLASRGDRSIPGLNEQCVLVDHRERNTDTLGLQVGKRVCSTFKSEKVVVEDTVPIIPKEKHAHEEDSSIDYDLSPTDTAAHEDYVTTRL

Compound | activation ratio
CN(C)C(CNC(=O)c1oc2ccccc2c1CSc1ncn[nH]1)c1ccco1 (stereo not drawn) | 3.83 (inactive)
Cc1nn(-c2ccccc2)c(Cl)c1CN(C(=O)CCl)c1ccc(Cl)cc1 | -0.76 (inactive)
COc1ccccc1N1CCc2c(C)nc3c(OC)cccc3c21 | 0.85 (inactive)
Cc1cc(CN2CCCC(C(=O)Nc3ccc(-c4nc5ccccc5[nH]4)cc3)C2)n[nH]1 (stereo not drawn) | -1.08 (inactive)
CCCCNCC1C(Oc2ccc(Cl)cc2)C(=O)N1c1ccccc1C (stereo not drawn) | 66.9 (inactive)
O=C1COc2ccc(N3C(=O)C=CC3=O)cc2N1 | 4.46 (inactive)
Cc1nc2scc(-c3ccccc3)c2c(=O)n1N=C1C=CC(=O)C=C1 | 7.16 (inactive)
CCOC(=O)C1=NN(c2ccccc2C)C2=NC(C)=C(C(=O)OC)C(c3cccc(OC)c3)N12 (stereo not drawn) | -1.77 (inactive)
N/C(Cc1cccc2ccccc12)=N\OC(=O)c1cccs1 | -0.12 (inactive)
CCCSc1nc(N)nc(-c2cccs2)c1C#N | 3.47 (inactive)
Cc1ccc(NC(=O)c2cc(N3C(=O)C=CC3=O)ccc2N2CCOCC2)cc1 | 13.5 (inactive)
Cc1ccc(NC(=O)CNc2ccccc2CN(C)C2CCCCC2)cc1 | 10.7 (inactive)
CC1(C)CC(NC(=O)c2cc(COc3cccc(C(F)(F)F)c3)on2)CCO1 (stereo not drawn) | 1.77 (inactive)
COc1ccc(C2=NN(C(=O)c3ccccc3)C(c3ccc(OC)c(OC)c3)C2)c(O)c1 (stereo not drawn) | -0.63 (inactive)
CCCn1nc([N+](=O)[O-])c(C(C#N)c2nc3ccccc3o2)c(Cl)c1=O (stereo not drawn) | 23.1 (inactive)
COc1ccc(C(CNc2ccc(C(F)(F)F)cn2)N(C)C)cc1OC (stereo not drawn) | 21.4 (inactive)
COc1cccc(C2=NN(C(=O)c3ccco3)C(c3ccco3)C2)c1 (stereo not drawn) | -2.38 (inactive)
c1ccc(Cn2c(NCc3ccco3)nc3ccccc32)cc1 | 0.01 (inactive)
CC(=O)c1ccc2c(c1)N(C)c1ccccc1S2 | -18.6 (inactive)
CCOC(=O)C1CCN(CC(O)COc2ccc(C(C)(C)C)cc2)CC1 (stereo not drawn) | 2.73 (inactive)

Compound | activation ratio
CC(C)C1=Nc2cccc3cccc(c23)N1 | 1.27 (inactive)
Cc1cccc2nc(CSc3ccc(Cl)cc3)cn12 | -2.17 (inactive)
O=C(NC1CCCCC1)N1CCN(C(c2ccccc2)c2ccccc2)CC1 | 7.61 (inactive)
COc1cc(CNC2CCCC2)c(Br)cc1OCc1ccccc1 | 27 (inactive)
COc1ccc(Nc2cc(C)nc3ccc(OC)cc23)cc1 | 42.6 (inactive)
Cc1ccc(NC(=S)N(CCCN(C)C)Cc2cc3cc4c(cc3[nH]c2=O)OCO4)c(C)c1 | 0.98 (inactive)
COc1ccc(CN2CCN(Cc3ccc(C(F)(F)F)cc3)CC2)c(OC)c1 | 9.82 (inactive)
Cn1cc(CNCC2CCCO2)c(-c2ccc(Oc3ccccc3)cc2)n1 (stereo not drawn) | 7.82 (inactive)
CCCCCCCCCCCCOC(=O)C[N+](C)(C)C | 1.4 (inactive)
CN(C)CCCN(C(=O)c1ccc(S(=O)(=O)N2CCCC2)cc1)c1nc2c(F)cc(F)cc2s1 | 110 (inactive)
C=C(c1ccc(O)cc1)c1ccc(O)cc1 | 4.22 (inactive)
C/C(N)=C(/C#N)C(=O)COC(=O)CC12CC3CC(CC(C3)C1)C2 | 2.33 (inactive)
Cc1cccc2cc(CN(CCCN(C)C)C(=S)NCCc3ccccc3)c(=O)[nH]c12 | 23.2 (inactive)
Nc1cc(C(F)(F)F)ccc1Nc1ccccc1 | 4.84 (inactive)
CCC(C)NC(C(=O)Nc1ccc(Cl)c([N+](=O)[O-])c1)c1ccccc1 (stereo not drawn) | 30.6 (inactive)
COCCn1c(SCc2cccc([N+](=O)[O-])c2)nc2ccccc2c1=O | -0.76 (inactive)
O=C(Nc1cccc(Cl)c1)N1CCN2C(=O)c3ccccc3C12c1ccccc1 (stereo not drawn) | -0.23 (inactive)
CC(C)n1c(NCc2c[nH]c3ccccc23)nc2ccccc21 | 5.59 (inactive)
Cc1nn(-c2ccccc2)c2[nH]c(C(F)(F)F)cc(=O)c12 | 2.67 (inactive)

biological target: Short transient receptor potential channel 4 (Mus musculus) (UniProt Q9QUQ5); assay: TRPC4 positive allosteric modulators, dose response, cell-based, HEK293 TRPC4/mu-opioid, Fluo-4 calcium, EC20 DAMGO (AID 434941;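 active = earlier screen potentiator hit that boosts the TRPC4 ion channel at some dose, with a dose response; inactive = no potentiation, no dose response, or not a prior hit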;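 note: calcium entry triggered by an EC20 dose of DAMGO at the co-expressed mu-opioid receptor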); conditions: HEK293 TRPC4/mu-opioid cells, Fluo-4 calcium fluorescence; series mostly up to 20 µM; potentiation ratio: at the top concentration

Compound | potentiation ratio
CN(C)C(CNC(=O)c1oc2ccccc2c1CSc1ncn[nH]1)c1ccco1 (stereo not drawn) | -0.48 (inactive)
Cc1nn(-c2ccccc2)c(Cl)c1CN(C(=O)CCl)c1ccc(Cl)cc1 | -0.39 (inactive)
COc1ccccc1N1CCc2c(C)nc3c(OC)cccc3c21 | 1.16 (inactive)
Cc1cc(CN2CCCC(C(=O)Nc3ccc(-c4nc5ccccc5[nH]4)cc3)C2)n[nH]1 (stereo not drawn) | -0.3 (inactive)
CCCCNCC1C(Oc2ccc(Cl)cc2)C(=O)N1c1ccccc1C (stereo not drawn) | -50.6 (inactive)
O=C1COc2ccc(N3C(=O)C=CC3=O)cc2N1 | -1.35 (inactive)
Cc1nc2scc(-c3ccccc3)c2c(=O)n1N=C1C=CC(=O)C=C1 | -3.56 (inactive)
CCOC(=O)C1=NN(c2ccccc2C)C2=NC(C)=C(C(=O)OC)C(c3cccc(OC)c3)N12 (stereo not drawn) | -0.65 (inactive)
N/C(Cc1cccc2ccccc12)=N\OC(=O)c1cccs1 | 0.24 (inactive)
CCCSc1nc(N)nc(-c2cccs2)c1C#N | -0.81 (inactive)
Cc1ccc(NC(=O)c2cc(N3C(=O)C=CC3=O)ccc2N2CCOCC2)cc1 | 2.9 (inactive)
Cc1ccc(NC(=O)CNc2ccccc2CN(C)C2CCCCC2)cc1 | -17.6 (inactive)
CC1(C)CC(NC(=O)c2cc(COc3cccc(C(F)(F)F)c3)on2)CCO1 (stereo not drawn) | 0.17 (inactive)
COc1ccc(C2=NN(C(=O)c3ccccc3)C(c3ccc(OC)c(OC)c3)C2)c(O)c1 (stereo not drawn) | -0.01 (inactive)
CCCn1nc([N+](=O)[O-])c(C(C#N)c2nc3ccccc3o2)c(Cl)c1=O (stereo not drawn) | -8.82 (inactive)
COc1ccc(C(CNc2ccc(C(F)(F)F)cn2)N(C)C)cc1OC (stereo not drawn) | -2.61 (inactive)
COc1cccc(C2=NN(C(=O)c3ccco3)C(c3ccco3)C2)c1 (stereo not drawn) | 1.23 (inactive)
c1ccc(Cn2c(NCc3ccco3)nc3ccccc32)cc1 | -0.26 (inactive)
CC(=O)c1ccc2c(c1)N(C)c1ccccc1S2 | -5.8 (inactive)
CCOC(=O)C1CCN(CC(O)COc2ccc(C(C)(C)C)cc2)CC1 (stereo not drawn) | 0.42 (inactive)

Compound | potentiation ratio
CC(C)C1=Nc2cccc3cccc(c23)N1 | -0.21 (inactive)
Cc1cccc2nc(CSc3ccc(Cl)cc3)cn12 | -0.69 (inactive)
O=C(NC1CCCCC1)N1CCN(C(c2ccccc2)c2ccccc2)CC1 | -3.98 (inactive)
COc1cc(CNC2CCCC2)c(Br)cc1OCc1ccccc1 | -21.3 (inactive)
COc1ccc(Nc2cc(C)nc3ccc(OC)cc23)cc1 | -23.2 (inactive)
Cc1ccc(NC(=S)N(CCCN(C)C)Cc2cc3cc4c(cc3[nH]c2=O)OCO4)c(C)c1 | 0.72 (inactive)
COc1ccc(CN2CCN(Cc3ccc(C(F)(F)F)cc3)CC2)c(OC)c1 | -16.4 (inactive)
Cn1cc(CNCC2CCCO2)c(-c2ccc(Oc3ccccc3)cc2)n1 (stereo not drawn) | -8.91 (inactive)
CCCCCCCCCCCCOC(=O)C[N+](C)(C)C | -0.21 (inactive)
CN(C)CCCN(C(=O)c1ccc(S(=O)(=O)N2CCCC2)cc1)c1nc2c(F)cc(F)cc2s1 | -32.9 (inactive)
C=C(c1ccc(O)cc1)c1ccc(O)cc1 | -2.28 (inactive)
C/C(N)=C(/C#N)C(=O)COC(=O)CC12CC3CC(CC(C3)C1)C2 | 0.19 (inactive)
Cc1cccc2cc(CN(CCCN(C)C)C(=S)NCCc3ccccc3)c(=O)[nH]c12 | -14.7 (inactive)
Nc1cc(C(F)(F)F)ccc1Nc1ccccc1 | -1.93 (inactive)
CCC(C)NC(C(=O)Nc1ccc(Cl)c([N+](=O)[O-])c1)c1ccccc1 (stereo not drawn) | -29.2 (inactive)
COCCn1c(SCc2cccc([N+](=O)[O-])c2)nc2ccccc2c1=O | 4.6 (inactive)
O=C(Nc1cccc(Cl)c1)N1CCN2C(=O)c3ccccc3C12c1ccccc1 (stereo not drawn) | -0.79 (inactive)
CC(C)n1c(NCc2c[nH]c3ccccc23)nc2ccccc21 | -7.47 (inactive)
Cc1nn(-c2ccccc2)c2[nH]c(C(F)(F)F)cc(=O)c12 | 0.99 (inactive)
